Platelet DG rel: modulates dense granule release in human platelets; human platelet-rich plasma, SFLLRN dense granule ATP release, luminescence; inhibition, %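 (compounds screened at 7.5 µM in platelet-rich plasma)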; 0.22% of 300,000 active;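 active = mean replicate score, as percent of positive control, at or above 50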
SKKanGAS inh: SKKanGAS growth inhibition; S. pyogenes SKKanGAS, kanamycin growth, BacTiter-Glo, 6 h; 1.3% of 300,000 active; inhibition, % at 7.5 µM;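 active = mean replicate score, as percent of positive control median, at least 50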;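 also: strain carries kanamycin resistance gene driven by streptokinase promoter and grows in 40 µg/ml kanamycin; loss of luminescence reflects streptokinase promoter inhibition or plain growth inhibition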
Rtt109 HAT inh: blocks Candida albicans Rtt109/Vps75 acetyltransferase activity. Q5AAJ8. purified Rtt109/Vps75, ThioGlo CoA-SH fluorescence, 4 h. inhibition, % at 34.9 µM. 0.16% of 330,000 active. AID 540336;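 active = inhibition of at least 50% in every replicate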
WT yeast gro inh: growth inhibition of WT yeast, mitochondrial fusion screen | mitochondrial fusion phenotypic screen, WT strain | inhibition, % at 10 µM | 2.1% of 190,000 active; in the data active = inhibition above about 58%; tested in S. cerevisiae
PHOSPHO1 inh: inhibitors of human PHOSPHO1 phosphatase; Q8TCT1; recombinant PHOSPHO1, absorbance phosphatase assay; inhibition, % at 13.3 µM; 1.1% of 290,000 active; AID 1565; in the data active = inhibition above about 60%
Target sequence (Q8TCT1 whole entry, looked up): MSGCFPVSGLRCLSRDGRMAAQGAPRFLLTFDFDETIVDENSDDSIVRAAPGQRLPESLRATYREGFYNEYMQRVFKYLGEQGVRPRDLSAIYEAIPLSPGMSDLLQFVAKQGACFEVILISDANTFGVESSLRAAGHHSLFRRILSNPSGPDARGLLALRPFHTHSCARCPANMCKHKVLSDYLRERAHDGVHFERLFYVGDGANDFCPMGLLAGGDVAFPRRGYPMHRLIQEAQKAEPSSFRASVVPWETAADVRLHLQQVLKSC
TPT1 inh: inhibitors of Candida albicans tRNA 2'-phosphotransferase TPT1 | inhibition, % at 5 µM | recombinant caTPT1, FP RNA substrate dephosphorylation | AID 1962 | 0.81% of 300,000 active;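 active = inhibition above the mean of all tested compounds plus 3 SD, set per screening campaign, cut at about 24% in these data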
caTPT1 confirm: confirmation of Candida albicans TPT1 inhibitors | recombinant caTPT1, fluorescence polarization, RNase T1 coupled | 74% of 2,400 active | shares compounds with TPT1 inh | inhibition, % at 5 µM | AID 2149;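 active = inhibition above the primary screen limit, the mean inhibition of all tested compounds plus 3 SD, cut at about 25% in these data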
RNase T1 counter: counter-screen for TPT1 inhibitors: inhibitors of Aspergillus oryzae RNase T1; 83% of 2,400 active; shares compounds with TPT1 inh; inhibition, % at 5 µM; RNase T1 cleavage, fluorescence polarization, 1536-well;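 active = inhibition above the solvent-only control well mean plus 3 SD, limit set per screening run, cut at about 23% in these data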;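 also: inhibitors block cleavage so intact labeled substrate keeps polarization high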
Target sequence (P00651 whole entry, looked up): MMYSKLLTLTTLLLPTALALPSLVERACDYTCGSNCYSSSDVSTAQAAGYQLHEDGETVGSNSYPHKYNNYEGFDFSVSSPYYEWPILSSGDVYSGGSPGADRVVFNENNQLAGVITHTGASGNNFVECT
Each line names hits and unclear results; the compound was inactive in the other large screens (follow-up assays come after a bar, where shown). A selection: hits, their analogues and other compounds. The true share with any hit is near 3.9%.

COc1cccc(-n2c(/C=C/c3ccc(O)c(O)c3)nc3ccccc3c2=O)c1	TPT1 inh 55 | caTPT1 confirm 65 | RNase T1 counter 68
COc1cccc(NP2(=O)OCC(C)([N+](=O)[O-])CO2)c1 (stereo unspecified)	none (no result: Platelet DG rel, SKKanGAS inh, WT yeast gro inh, PHOSPHO1 inh, TPT1 inh)
Cc1cc(Br)ccc1N1C(=O)CC(=O)NC1=O	TPT1 inh 24 | caTPT1 confirm inactive | RNase T1 counter inactive
Cc1cc(C)cc(N2C(=O)/C(=C\c3ccc(N4CCN(C)CC4)o3)C(=O)NC2=S)c1	TPT1 inh 140 (no result: Rtt109 HAT inh, WT yeast gro inh) | caTPT1 confirm 151 | RNase T1 counter 141
O=c1[nH]c(=O)n(Cc2ccccc2Cl)c(O)c1/C=C1/C=CC=N1	TPT1 inh 29 | caTPT1 confirm inactive | RNase T1 counter 23
Cc1cc(C=C(C#N)C#N)ccc1N1CCCC1	TPT1 inh 126 (no result: Rtt109 HAT inh) | caTPT1 confirm 120 | RNase T1 counter 139
COc1ccc(-n2c(/C=C/c3ccc(O)cc3)nc3ccccc3c2=O)cc1	none (no result: WT yeast gro inh, PHOSPHO1 inh)
O=C1CC(=O)N(c2ccc(Cl)cc2Cl)C(=O)N1	TPT1 inh 37 | caTPT1 confirm inactive | RNase T1 counter 25
CC1=CC2/C=C(\C)CCC(O)C(O)/C=C/C(=O)C23C(=O)NC(CC(C)C)C3C1C (stereo unspecified)	none
Cc1ccccc1N1C(=O)NC(=O)/C(=C\c2ccc3c(c2)CCCN3Cc2ccccc2)C1=O	TPT1 inh 61 | caTPT1 confirm 154 | RNase T1 counter 145
Cc1ccc(CN2CCCC(C(=O)c3sccc3C)C2)o1 (stereo unspecified)	none
Cc1cc(C)c(Cn2c(C(=O)O)c(C=O)c3ccccc32)c(C)c1	TPT1 inh 53 | caTPT1 confirm 118 | RNase T1 counter 120
C[C@]12CCC(=O)C=C1C=CC1C2CC[C@@]2(C)C1CC[C@@H]2O (stereo partly specified)	none (no result: Platelet DG rel, SKKanGAS inh, WT yeast gro inh, PHOSPHO1 inh, TPT1 inh)
COc1ccc(-n2c(/C=C/c3ccc(O)c(OC)c3)nc3ccccc3c2=O)cc1	SKKanGAS inh 91, TPT1 inh 45 (no result: WT yeast gro inh) | caTPT1 confirm 57 | RNase T1 counter 67
COc1ccc(Cn2c(N)c(C(=O)NCc3ccco3)c3nc4ccccc4nc32)cc1	TPT1 inh 48 | caTPT1 confirm inactive | RNase T1 counter inactive
CC(C)C/C(=N/O)c1cn(C)c2ccccc12	none
N[C@@H](Cc1c[nH]c2ccccc12)c1nnc(SCc2ccccc2)o1	none
O=C1NC(=O)N(c2ccccc2)C(=O)/C1=C/c1ccoc1	TPT1 inh 113 (no result: SKKanGAS inh) | caTPT1 confirm 60 | RNase T1 counter 74
Cc1ccc(N2C(=O)NC(=O)/C(=C\c3ccsc3)C2=O)cc1C	TPT1 inh 28 (no result: Rtt109 HAT inh) | caTPT1 confirm 52 | RNase T1 counter 66
O=C1NC(=O)N(c2ccc(F)cc2)C(=O)/C1=C/c1ccc(N2CCOCC2)cc1	none
O=C1NC(=O)N(c2ccc3c(c2)OCO3)C(=O)/C1=C\c1ccsc1	none (no result: Rtt109 HAT inh, WT yeast gro inh)
Cc1ccnc(-n2c(C)cc(C=C3C(=O)N(C)C(=S)N(C)C3=O)c2C)c1	TPT1 inh 52 | caTPT1 confirm inactive | RNase T1 counter 33
COc1ccc(Cn2c(O)c(/C=N/NC(=O)c3ccccc3)c(=O)[nH]c2=O)cc1	none
Cc1ccc(N2C(=O)NC(=O)/C(=C/c3cnc(-c4ccccc4)nc3)C2=O)cc1C	TPT1 inh 25 | caTPT1 confirm inactive | RNase T1 counter inactive
CCc1ccccc1NC(=O)CSc1nnc([C@@H](N)Cc2c[nH]c3ccccc23)o1	none
O=C1CC(=O)N(c2ccccc2F)C(=O)N1	none (no result: WT yeast gro inh)
FC(F)(F)c1ccccc1CNCCc1c[nH]c2ccccc12	none (no result: WT yeast gro inh)
NCCc1cc(O)c(O)cc1O	none (no result: Platelet DG rel, SKKanGAS inh, WT yeast gro inh, PHOSPHO1 inh, TPT1 inh)
C=CCN1C(=O)/C(=C/c2ccc(N3CCOCC3)o2)C(=O)NC1=S	TPT1 inh 121 | caTPT1 confirm 143 | RNase T1 counter 137
O=C1NC(=O)N(c2ccc3c(c2)OCO3)C(=O)/C1=C/c1ccc(N2CCCCC2)o1	TPT1 inh 132 | caTPT1 confirm 146 | RNase T1 counter 142
CNC(C(=O)c1ccccc1)C(OC)c1cccc([N+](=O)[O-])c1 (stereo unspecified)	none (no result: WT yeast gro inh)
O=C1NC(=O)C(=Cc2ccc(N3CCOCC3)o2)C(=O)N1	TPT1 inh 180 | caTPT1 confirm 146 | RNase T1 counter 144

Assay outcomes: PubChem BioAssay, several laboratories
